Assay outcomes deposited in PubChem BioAssay by The Scripps Research Institute Molecular Screening Center.
hcDAF-12 act – H. contortus DAF-12 activation, primary screen; hit rate 1.4% among 370,000; activation, % at 6.8 µM; HEK293 hcDAF-12 lit1-tk-luc reporter, luminescence; 0% DMSO, 100% Δ7-dafachronic acid;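 active means activation above the mean of all tested compounds plus 3 SD, cut at about 5.5% in these data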
DAX1 inh-1 – inhibits human nuclear receptor DAX1 | P51843 | HEK293 Gal4-DAX1 luciferase reporter, luminescence | inhibition, % at 6.75 µM | hit rate 0.99% among 340,000 | AID 504766;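 active means inhibition above the mean over all tested compounds plus 3 SD, cut at about 4.2% in these data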;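 further: inhibition shows as a rise in luminescence from relieved DAX1 repression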
Target sequence (P51843 207-470 limits assumed): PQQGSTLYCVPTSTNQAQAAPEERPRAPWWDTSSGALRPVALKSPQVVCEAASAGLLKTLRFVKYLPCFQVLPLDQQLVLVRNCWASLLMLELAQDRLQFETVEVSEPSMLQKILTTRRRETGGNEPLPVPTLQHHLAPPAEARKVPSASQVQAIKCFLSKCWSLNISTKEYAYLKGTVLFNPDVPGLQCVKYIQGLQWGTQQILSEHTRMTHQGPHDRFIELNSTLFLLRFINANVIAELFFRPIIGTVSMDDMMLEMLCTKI
DAX1 inh-2 – inhibitors of DAX1 repression of SF-1 activated StAR promoter; hit rate 1.1% among 370,000; AID 652010; inhibition, % at 6.8 µM; HEK293T StAR-luciferase reporter, SF-1/DAX-1 repression relief;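 active means inhibition above the mean over all tested compounds plus 3 SD, cut at about 3.6% in these data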;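 further: higher inhibition means more luminescence from relief of DAX-1 repression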
Wee1 degr inh – human Wee1 degradation inhibition, primary screen; HeLa Luc-Wee1K328M stability, luciferase luminescence; 100% = proteasome inhibitor MG132 effect; AID 1321; hit rate 1.2% among 220,000; reporter increase, % at 5 µM;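 active means activation above the mean of all tested compounds plus 3 SD, set per screening run, cut at about 8.8% in these data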;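 further: cells exposed to compound for 20 h before luminescence read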
hgDAF-12 ag – agonists of H. glycines DAF-12 nuclear receptor. HEK293 GAL4-hgDAF12 UAS-luciferase reporter, agonist luminescence; normalized to butyrate control. activation, % at 6.8 µM. hit rate 1.8% among 370,000. AID 687014;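 active means activation above a cutoff set at the mean of all screened compounds plus 3 SD, cut at about 10% in these data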
ssDAF12 agonist – S. stercoralis DAF-12 activation, primary screen. activation, % at 6.8 µM. AID 652126. hit rate 1% among 370,000. HEK293 ssDAF-12/GRIP1 lit1-tk-luc reporter, luminescence; % of 3 µM dafachronic acid response;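 active means activation above the mean over all tested compounds plus 3 SD, cut at about 0.9% in these data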
Each line names hits and unclear results; the compound was inactive in the other large screens. This is a sample that favours compounds with a hit; in the whole collection about 4.6% have one here.

CC(=O)N1CCc2[nH]c3ccccc3c2C1	none
O=C(NCc1cccs1)c1noc2c1CCCCC2	hgDAF-12 ag 10.5
CN(c1ccc(C(=O)NCCc2ccccc2)cc1)S(C)(=O)=O	DAX1 inh-2 4.4
Cc1cccnc1NC(=O)Cn1nc([N+](=O)[O-])cc1C	none
CC(C)c1ccc(C2OCC(C)([N+](=O)[O-])CO2)cc1 (configuration not stated)	DAX1 inh-2 3.9 (no result: Wee1 degr inh)
CCOc1ccc(CNC2CCCc3ccccc32)cc1 (configuration not stated)	DAX1 inh-1 9.1
N#Cc1cc(NC2CCCC2)c([N+](=O)[O-])cc1C#N	none
O=C(NCCO)C1(C(=O)C2CC2)CC(c2ccccc2C(F)(F)F)=NO1 (configuration not stated)	none (no result: DAX1 inh-1, Wee1 degr inh)
COc1ccc2c(c1)O/C(=C\c1sccc1C)C2=O	hgDAF-12 ag 11
C=C1[C@@H](CCO)N(S(=O)(=O)C(C)(C)C)C[C@@H]1C	none (no result: Wee1 degr inh)
O=P(OC1CCCCC1)(OC1CCCCC1)C(O)c1cccnc1 (configuration not stated)	hcDAF-12 act 5.9
COc1ccc(-c2noc(C3CCCN(C(=O)Nc4ccccc4)C3)n2)cc1 (configuration not stated)	none
COc1ccc(N/C=C/C(=O)c2ccccc2)cc1	DAX1 inh-2 4.4, hgDAF-12 ag 12, ssDAF12 agonist 1.0 (no result: Wee1 degr inh)
Nc1ccc(Oc2cc(N)cc(Oc3ccccc3)c2)cc1	DAX1 inh-1 4.6 (no result: Wee1 degr inh)
CCOc1ccc(C(CC(=O)O)NC(=O)C(c2ccccc2)c2ccccc2)cc1OC (configuration not stated)	none (no result: Wee1 degr inh)
CC(C)(C)C(=O)OC12CCCN(C1)/C(=C/c1ccncc1)C2 (configuration not stated)	none (no result: DAX1 inh-1, Wee1 degr inh)
O=C(O)CCSc1nc2ccccc2n1-c1ccccc1	hcDAF-12 act 6.0 (no result: Wee1 degr inh)
CCOC(=O)N(Cc1ccccc1)Cc1ccc(C(=O)N[C@@H](Cc2ccccc2)C(=O)O)cc1	DAX1 inh-1 6.5 (no result: Wee1 degr inh)
Cc1oc2c(C)c(O)ccc2c(=O)c1-c1nncn1-c1ccccc1	DAX1 inh-1 7.1
O=C(C=Cc1ccccc1)c1cccs1	none (no result: Wee1 degr inh)
CCCCCn1c(CN2CCCCC2CC)nc2c1c(=O)n(C)c(=O)n2C (configuration not stated)	Wee1 degr inh 11
CC(=O)Nc1sc2c(c1-c1nc3ccccc3s1)CN(C(C)C)C2	none (no result: DAX1 inh-1, DAX1 inh-2, Wee1 degr inh)
O=C1N(Cc2ccccc2)c2ccccc2C12CCCc1sc(CCc3ccccc3)nc12 (configuration not stated)	none (no result: DAX1 inh-1, Wee1 degr inh)
COc1ccccc1C(=O)N/C(=C/c1ccccc1)C(=O)Nc1ccc(C(=O)O)cc1	Wee1 degr inh 10
CC1CCCN(C(=O)CSc2nnc(-c3cccs3)o2)C1 (configuration not stated)	hgDAF-12 ag 11.5 (no result: Wee1 degr inh)
Cc1sc2nc3c4ccccc4c(NCc4ccco4)nn3c(=O)c2c1C	hcDAF-12 act 7.5, hgDAF-12 ag 14
COc1ccc(CCc2ccc3cc(OC)ccc3n2)cc1	none (no result: Wee1 degr inh)
Clc1ccc(CONc2ncnc3nonc23)c(Cl)c1	hgDAF-12 ag 11.2
C=CCN1C(=O)[C@@H](CC(=O)N2CCCCC2)[C@]2(C(=O)OC)CCCCC=C12	none (no result: DAX1 inh-1, Wee1 degr inh)
CCNC(=S)Nc1ccc(NC(=O)c2ccccc2O)cc1	ssDAF12 agonist 1.6
c1ccc2c(c1)NC1(CCCCC1)n1c-2nc2ccccc21	hgDAF-12 ag 11
CCOCCCNC(=O)Cn1cc2c(n1)-c1c(oc(C(=O)N3CCCC3)c1C)CC2	DAX1 inh-1 4.7 (no result: Wee1 degr inh)
Cc1cc(C)c2sc(NC(=O)CN3C(=O)CCC3=O)nc2c1	DAX1 inh-1 5.1
O=C(COc1ccccc1Cl)Nc1cccnc1	hgDAF-12 ag 12
O=CN1CCN(C(=O)c2ccccc2Cl)CC1	none
C=CCc1cccc2cc(C(=O)NCCOC)c(=O)oc12	none
CCOC(=O)C(CCCCCCC(NC(C)=O)(C(=O)OCC)C(=O)OCC)(NC(C)=O)C(=O)OCC	DAX1 inh-1 4.7
Cn1c(=O)[nH]c(=O)c2c1nc(Br)n2C/C=N/Nc1ccccc1	DAX1 inh-2 3.7
Cc1ccc(-c2cc(C(F)(F)F)c(C#N)c(=O)[nH]2)cc1	none
CC(=O)c1cnc(Nc2ccc(C)cc2)s1	DAX1 inh-1 4.7
O=C(c1cc(-c2ccccc2)on1)N1CCC(Oc2cccnc2)CC1	none (no result: DAX1 inh-1, Wee1 degr inh)
O=C(Nc1c(-c2ccccc2)[nH][nH]c1=O)c1cccs1	none (no result: DAX1 inh-1, Wee1 degr inh)
COc1cccc(NC(=O)CSc2nnc3ccc(-c4ccncc4)nn23)c1	none (no result: Wee1 degr inh)
CC1CN(S(=O)(=O)c2ccc(C(=O)N(CCCN(C)C)c3nc4c(Cl)cccc4s3)cc2)CC(C)O1 (configuration not stated)	none (no result: Wee1 degr inh)
CC(=O)c1cc(-c2ccc(Cl)c(Cl)c2)c(=O)n2c1CCC2	none (no result: DAX1 inh-1, Wee1 degr inh)
O=C(Nc1cccc([N+](=O)[O-])c1)c1ccc2c(c1)C(=O)N(c1ccccn1)C2=O	none (no result: Wee1 degr inh)
CSCC[C@H](NC(=O)c1ccc(OCC2CCCO2)cc1)c1nc2ccccc2[nH]1 (some centres not stated)	none (no result: Wee1 degr inh)
COc1ccc(/C=C2\SC(=S)N(N3C(=O)CCC3=O)C2=O)cc1O	DAX1 inh-1 4.4
CC(OC(=O)/C=C/c1ccc2ccccc2n1)C(=O)N(C)c1ccccc1 (configuration not stated)	none (no result: Wee1 degr inh)
CC(C)(C)C(=O)O/N=C(\N)COc1cccc(Cl)c1	DAX1 inh-1 6.9
CC(=O)c1ccccc1NC(=O)Cn1c(=O)cnc2ccccc21	hcDAF-12 act 6.1
CCOc1ccc(C(=O)NC2CCCCCCC2)cc1	hcDAF-12 act 6.1, hgDAF-12 ag 12 (no result: Wee1 degr inh)
COCCNC(=O)C[C@H]1CC[C@H]2[C@@H](COc3ccc(NS(=O)(=O)c4ccc(Cl)cc4)cc3C(=O)N2C)O1	none (no result: DAX1 inh-1, Wee1 degr inh)
CN1CCN(CC#Cc2ccccc2)CC1CCO (configuration not stated)	none (no result: Wee1 degr inh)
C[C@@H]1CCCCO[C@@H](CN(C)CC2CCCCC2)[C@@H](C)CN([C@H](C)CO)C(=O)c2cc(NC(=O)Nc3ccc4c(c3)OCO4)ccc2O1	none (no result: DAX1 inh-1, Wee1 degr inh)
CN(C(=O)c1cccc(NC(=O)Cc2ccc(NC(=O)C3CCCN(S(=O)(=O)c4cccc([N+](=O)[O-])c4)C3)cc2)c1)C1CCC1 (configuration not stated)	none (no result: Wee1 degr inh)
COc1ccc(NC(=O)CSc2nnc(CNC(=O)COc3ccc(Cl)cc3)o2)cc1	hgDAF-12 ag 13.1
Cc1cccc2sc(N(CCCN(C)C)C(=O)COc3ccc(Cl)cc3)nc12	DAX1 inh-1 4.3
CCCCCCCSc1nnc(-c2ccccc2N)c(=O)[nH]1	none
CCc1nc2c(OCc3cc(Cl)cc(Cl)c3)cccn2c1N(C)C(=O)c1ccc(C)cc1	none (no result: DAX1 inh-1, Wee1 degr inh)
COc1ccc(NC(=O)C2(C)CCN2Cc2csc3ccccc23)cc1OC (configuration not stated)	none (no result: DAX1 inh-1, Wee1 degr inh)
CC(=O)NC1CCC(C(=O)O)(c2ccccc2)C1 (configuration not stated)	Wee1 degr inh 9.3
